The list is not random: actives were taken first. Their share in the collection is about 4.5%.
GPR32 ag = qHTS for Agonists of Human Resolvin D1 Receptor DRV1. CHO-K1 GPR32 beta-arrestin PathHunter luminescence, 90 min; zero percent set by DMSO-only wells. activation, % at 76.9 µM. 48,000 tested, 2.5% active;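 active = activation of at least 60% and not above a set upper limit, about 1 call in 100 departs from these limits; inconclusive = activation of 40% to 60%, or above that upper limit; inactive = activation under 40%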; note: 0% is about no effect
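PathHunter enzyme-fragment complementation, CHO-K1 GPR32 stable line; 2,500 cells/well, overnight attach; cpd 90 min 37 °C 5% CO2; detection reagent 1 h RT; chemiluminescence. DMSO = EC0.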
NTMT1 inh = Primary qHTS for Inhibitors of N-terminal methyltransferase 1 (NTMT1): MTaseGlo Assay; NTMT1 MTase-Glo SAH luminescence, purified enzyme; AID 1645870, 2021; 59,000 tested, 2.5% active; Potency, µM (highest dose often 114 µM), for the others: at the highest dose activity change, negative = inhibition, actives largely listed as inhibitors;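 note: potency is the fitted concentration of half-maximal effect; plate controls were DMSO vehicle for no effect and no enzyme for full effect; nearly all actives have a fitted effect of over 65% in size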
Target sequence (Q9BV86 whole entry, looked up): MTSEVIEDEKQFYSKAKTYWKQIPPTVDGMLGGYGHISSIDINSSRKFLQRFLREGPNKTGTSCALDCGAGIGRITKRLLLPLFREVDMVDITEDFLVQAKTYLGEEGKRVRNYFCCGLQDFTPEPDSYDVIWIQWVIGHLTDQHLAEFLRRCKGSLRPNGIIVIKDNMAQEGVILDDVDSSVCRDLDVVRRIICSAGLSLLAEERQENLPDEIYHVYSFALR
HTT promoter inh = Primary qHTS for Identification of Small Molecule Inhibitors of Huntingtin Promoter Activity; Potency, µM (doses to about 57.5 µM), for the others: top-dose activity change, negative = inhibition, most hits filed as inhibitors; HEK293 HTT promoter firefly luciferase reporter, 24 h; AID 1508623, 2021; 48,000 tested, 0.93% active; note: potency is the fitted concentration of half-maximal effect; nearly all actives have a fitted effect of over 50% in size
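HEK293 Fluc reporter, 2,500 cells/well, 24 h pre-culture; cpds up to 57.5 uM final, 24 h 37 degrees C; Dual-Glo, 10 min RT; normalized vehicle = 0%, zero RLU = -100%.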
SKOV3 invasion = Primary qHTS assay for Inhibitors of ovarian cancer metastasis using an organotypic tumor microenvironment (TME) model; SKOV3ip1-GFP adhesion/invasion on 3D omental model, fluorescence; 46,000 tested, 0.1% active; Potency, µM (top dose mostly 45.8 µM), without a hit: at the top dose activity change, negative = inhibition, usual class: inhibitors; AID 1963576, 2024;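 note: potency is the fitted concentration of half-maximal effect; plate controls were DMSO wells for no effect and tomatine positive control wells for full effect; nearly all actives have a fitted effect of over 65% in size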
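qHTS, 4-pt dose (0.36-46 umol/L); SKOV3ip1-GFP, 1,200 cells/well, no FBS; primary omental fibroblast/mesothelial co-culture 48 h pre-grown; 2 h RT + 16 h 37 C; PBS wash, 4% PFA; GFP count 488/509 nm.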
HTT-AS promoter = Primary qHTS for Identification of Small Molecule Activators of Huntingtin-Antisense Promoter Activity; HEK293 HTT-AS promoter firefly luciferase reporter, 24 h; response scale: percent change from vehicle, -100% = no light; Potency, µM (titrated, usually from 57.5 µM), for inactives: at the top dose activity change, positive = activation, hits mostly activators; 48,000 tested, 0.24% active; AID 1508624, 2021; note: potency is the fitted concentration of half-maximal effect; nearly all actives have a fitted effect of over 55% in size
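Luminescence was read after Dual-Glo reagent and a 10 min room-temperature incubation. Values were normalized to vehicle (0% activity) and zero RLU (-100% activity). Reporter HEK293 cells had been exposed to compounds (up to 57.5 uM final) for 24 h.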
CLK4 KinaseGlo = Confirmation Assay for Inhibitors of CDC-like Kinase 4 (Kinase-Glo Assay): SAR round 2 | shares compounds with NTMT1 inh | recombinant Clk4, Kinase-Glo ATP luminescence, 4.5 h | Potency, µM (titrated, usually from 76.9 µM), inactives show at the highest dose activity, negative = inhibition, usual class: inhibitors | 90 tested, 90% active | AID 493204, 2011
Sfp PPTase inh = qHTS Assay for Inhibitos of Bacillus subtilis Sfp phosphopantetheinyl transferase (PPTase): Chemistry Optimization Followup | shares compounds with NTMT1 inh | 230 tested, 78% active | purified Sfp PPTase enzyme activity, qHTS | Potency, µM (top dose mostly 114 µM), for inactives: at the top dose activity change, negative = inhibition, most hits filed as inhibitors
Bsub HM489 growth = qHTS for Inhibitos of Bacillus subtilis Sfp phosphopantetheinyl transferase (PPTase): Chemistry Optimization Followup in B. Subtilis HM489; shares compounds with NTMT1 inh; B. subtilis HM489 (acpS-) growth, BacTiter-Glo, 5 h; Potency, µM (titrated, usually from 114 µM), inactives show top-dose activity change, negative = inhibition, usual class: inhibitors; 220 tested, 50% active; AID 540353, 2011
Sfp PPTase gel = Gel-Based Assay for Inhibitos of Bacillus subtilis Sfp phosphopantetheinyl transferase (PPTase): Chemistry Optimization Followup | shares compounds with NTMT1 inh | purified Sfp PPTase, gel-based product detection | Potency, µM (series often up to 250 µM), for the others: at the highest dose activity change, negative = inhibition, most hits filed as inhibitors | 220 tested, 54% active | AID 540355, 2011
Sfp gel = qHTS Assay for Inhibitors of Bacillus subtilis Sfp phosphopantetheinyl transferase (PPTase): Gel Based Assay. Potency, µM (highest dose often 250 µM), inactives show at the top dose activity change, negative = inhibition, hits mostly inhibitors. shares compounds with NTMT1 inh. purified Sfp PPTase, gel-based product detection. 45 tested, 90% active
Sfp inh SAR2 = qHTS Assay for Inhibitors of Bacillus subtilis Sfp phosphopantetheinyl transferase (PPTase): SAR Round 2; shares compounds with NTMT1 inh; purified Sfp enzyme, PPTase activity, qHTS; Potency, µM (series often up to 57.1 µM), without a hit: at the top dose activity change, negative = inhibition, actives largely listed as inhibitors; 230 tested, 87% active; AID 602370, 2012
hGST ctr = qHTS Assay for Inhibitors of Bacillus subtilis Sfp phosphopantetheinyl transferase (PPTase): SAR in hGST A1-1; shares compounds with NTMT1 inh; hGST A1-1 enzyme activity counter-screen, qHTS; Potency, µM (doses to about 114 µM), for inactives: top-dose activity change, negative = inhibition, usual class: inhibitors; 55 tested, under 10 active
HSD17B4 inh = Extended Characterization of HPGD Inhibitors: Counterscreen Against HSD17b4 | shares compounds with NTMT1 inh | AID 743187, 2013 | 230 tested, 10% active | Potency, µM (highest dose often 57.1 µM), for the others: top-dose activity change, negative = inhibition, hits mostly inhibitors | purified HSD17B4, estradiol/NAD+, NADH fluorescence
ALDH1A1 counter = Extended Characterization of HPGD Inhibitors: Counterscreen Against ALDH1A1 | shares compounds with NTMT1 inh | recombinant ALDH1A1, NADH fluorescence, propionaldehyde/NAD+ | Potency, µM (highest dose often 57.1 µM), for the others: top-dose activity change, negative = inhibition, hits mostly inhibitors | 230 tested, 93% active | AID 743195, 2013
An asterisk follows results filed as active; i = inactive; ? = inconclusive; / = no result shown. Unless noted, calls come from the whole dose curve; as a rule, active = well fitted curve in the direction sought with a large enough effect; inconclusive = small, poorly fitted or top-dose-only effect, or another doubt; inactive = no such curve, though single readings can be large; an effect the other way counts as inactive or inconclusive.

SMILES	GPR32 ag	NTMT1 inh	HTT promoter inh	SKOV3 invasion	HTT-AS promoter	CLK4 KinaseGlo	Sfp PPTase inh	Bsub HM489 growth	Sfp PPTase gel	Sfp gel	Sfp inh SAR2	hGST ctr	HSD17B4 inh	ALDH1A1 counter
Cc1ccc(CN(C)c2ncnc3ccc(-c4ccc(CO)o4)cc23)o1	/	?	/	/	/	0.0654µM*	/	/	/	/	/	/	/	/
CN(CC1CCCCO1)c1ncnc2ccc(-c3ccc4c(c3)OCO4)cc12 (stereo not given)	/	/	/	/	/	0.0733µM*	/	/	/	/	/	/	/	/
Cc1cc(C)nc(NC(=S)N2CC3CN(c4ccc(Cl)cc4C(F)(F)F)CC3C2)c1 (stereo not given)	/	?	/	/	/	/	0.257µM*	/	/	/	0.73µM*	?	-27.3%	8.57µM*
Cc1cc(C)nc(NC(=S)N2CCN(Cc3cccc4ccccc34)CC2)c1	/	?	/	/	/	/	4.69µM*	?	10µM*	/	8.13µM*	/	-10.8%	21.5µM*
Cc1ccc(Cl)cc1NC(=O)C(Cc1ccccc1)NS(=O)(=O)c1cccc2nsnc12 (stereo not given)	-23.5	-4.7%	?	0.2%	-11.2%	/	/	/	/	/	/	/	/	/

Assay outcomes: PubChem BioAssay, National Center for Advancing Translational Sciences (NCATS)
